The values that follow come from PubChem BioAssay (NCATS).

Each structure is given as a SMILES string. Records with an inconclusive call do not appear. Unmarked numbers belong to inactive results. Calls of active or inactive are those of the source. Calls follow the shape of the dose curve; as a rule, active = well fitted inhibition curve with a large enough effect; inconclusive = small, poorly fitted or top-dose-only effect; inactive = flat fitted curve, though single readings scatter.
Potency is read from the fitted curve at half-maximal effect.

The assay has as its system Zika virus NS2B-NS3 protease. Put plainly: Primary screen GU AMC qHTS for Zika virus inhibitors (AID 1347154). Also: nearly all actives have a fitted effect of over 70% in size.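 As to activity change, negative = inhibition: 0% = no-inhibitor control and -100% = no-enzyme control.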 Conditions: Zika NS2B-NS3 unlinked protease, AMC fluorogenic substrate; series mostly up to 54.1 µM; activity change, negative = inhibition: at the top concentration. In a few lines: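 Unlinked Zika NS2B hydrophilic domain/NS3 protease domain noncovalent complex (25 nM final) in 10 mM Tris-HCl pH 8.0, 0.01% Tween 20, with AMC peptide substrate. Fluorescence (ex 340, em 450 nm) change over 15 min, room temperature; percent inhibition fitted to 4-parameter Hill equation.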
Regarding `CCNc1nc(Cl)nc(NCC)n1`, the “activity change, negative = inhibition” value is 0.601%. For the compound `CCN(CC)CCOC(=O)C(C)(c1ccccc1)c1ccccc1`, the “activity change, negative = inhibition” value was 4.46%. Still for that read-out and setting: next, `C=CCOC(Cn1ccnc1)c1ccc(Cl)cc1Cl` (stereo not drawn): -0.698%. For `COc1ccc(CN2CCNCC2)c(OC)c1OC`, the “activity change, negative = inhibition” value is -1.89%.

For the compound `CC(=O)OC1(c2ccccc2)CCN(CCc2ccccc2)CC1`, the “activity change, negative = inhibition” value is -5.32% [at 104 µM]. On the same count and under the same terms, next, `CCc1cc(OC)c(C[C@H](C)N)cc1OC`: -0.715% [at 104 µM]; `c1ccc2c(c1)Sc1ccccc1N2CC1CN2CCC1CC2` (stereo not drawn): -5.42%; `ClCCCN1CCN(c2cccc(Cl)c2)CC1`: -0.166%. For the compound `Nc1ccc(N)cc1`, the “activity change, negative = inhibition” value is -5.49%. On the same count and under the same terms, as for `CCS(=O)(=O)C(C)(C)S(=O)(=O)CC`, the figure is -1.06%. Same read-out and setting: next, `CCN(CC)Cc1nccn1-c1ccc([N+](=O)[O-])cc1C(=O)c1ccccc1Cl`: 2.6%. As for `COc1cc(N)c(Cl)cc1C(=O)NC1CN2CCC1CC2` (stereo not drawn), the Potency entry is “inactive”. Regarding `COc1ccc2[nH]cc(CCN(C(C)C)C(C)C)c2c1`, the “activity change, negative = inhibition” value was 1.77% [at 104 µM].

`Cc1nc2ccccc2c(=O)n1-c1ccccc1Cl`: the “activity change, negative = inhibition” value was -0.954% [at 104 µM]. On the same count and under the same terms, next, `CN(C)C(=O)Oc1cc(OC(=O)N(C)C)cc(C(O)CNC(C)(C)C)c1` (stereo not drawn): -3.84%.

With `C[C@]12Cc3nonc3C[C@@H]1CC[C@@H]1[C@@H]2CC[C@@]2(C)[C@H]1CC[C@]2(C)O`, the “activity change, negative = inhibition” value is -5.33%. The same measure, in the same setting: next, `CN1C[C@@H](NS(=O)(=O)N(C)C)C[C@@H]2c3cccc4c3c(cn4C)C[C@H]21`: 2.54%; `CCC(=O)C(CCN(C)C)(c1ccccc1)c1ccccc1`: 2.84%; `COc1cc(C[C@@H](C)N)c(OC)cc1Br`: 3.14% [at 104 µM]. Take `CCC(=O)O[C@H]1CC[C@H]2[C@@H]3CCC4=CC(=O)CC[C@]4(C)[C@H]3CC[C@]12C`: the “activity change, negative = inhibition” value was -9.27%. With `Nc1ccccc1C(=O)OCC(O)CO` (stereo not drawn), the Potency is 16.1 µM (active).

`Cc1c(Cl)c(=O)oc2cc(OP(=O)(OCCCl)OCCCl)ccc12`: the Potency is 14.4 µM (active).

Take `C[C@H]1CNCCc2ccc(Cl)cc21`: the “activity change, negative = inhibition” value was 0.111%. Take `C[C@H](CN1CCOCC1)C(C(=O)N1CCCC1)(c1ccccc1)c1ccccc1`: the “activity change, negative = inhibition” value is -4.02% [at 104 µM]. On the same count and under the same terms, next, `c1ccc2nc(N3CCNCC3)ccc2c1`: -15.1%; `CCC1(c2cccc(O)c2)CCCCN(C)C1` (stereo not drawn): 8.02%. With `CC#C[C@]1(O)CC[C@H]2[C@@H]3C[C@H](C)C4=CC(=O)CC[C@]4(C)[C@H]3CC[C@@]21C`, the “activity change, negative = inhibition” value is -8.72%. As for `CCC(=O)OC1(c2ccccc2)CCN(C)CC1`, the “activity change, negative = inhibition” value was -0.593% [at 104 µM]. For `COc1cc(C[C@@H](C)N)c(OC)cc1C`, the “activity change, negative = inhibition” value is 7.39% [at 104 µM]. In the case of `C[N+](C)(C)CCOC(=O)C(O)(c1ccccc1)c1ccccc1`, the “activity change, negative = inhibition” value is -7.6%. On the same count and under the same terms, next, `CC1=C2[C@H]3OC(=O)[C@@H](C)[C@@H]3CC[C@@]2(C)C=CC1=O`: 2.08%; `CC[C@H]1C[C@@H]2C[C@H]3c4[nH]c5ccc(OC)cc5c4CCN(C2)[C@@H]13`: -10.4% [at 104 µM]; `CCN1CCCC1CNC(=O)C(O)(c1ccccc1)c1ccccc1` (stereo not drawn): -3.04%. On to `CC[C@]1(O)CC[C@H]2[C@@H]3CCC4=CCCC[C@@H]4[C@H]3CC[C@@]21C`, for which the “activity change, negative = inhibition” value is 0.0051%.

Turning to `Cc1nnc2n1-c1sc(CCC(=O)N3CCOCC3)cc1C(c1ccccc1Cl)=NC2`, the “activity change, negative = inhibition” value is -3.42%. Turning to `CCOC(=O)C1(c2ccccc2)CCN(CCc2ccc(N)cc2)CC1`, the “activity change, negative = inhibition” value is -8.32%.

As for `ClCc1cccc(Cl)c1`, the “activity change, negative = inhibition” value is -0.447%. As for `O=C1NCN(c2ccccc2)C12CCN(CCCOc1ccc(F)cc1)CC2`, the Potency entry is “inactive”.
